Pf apPOL inh: Pf-apPOL DNA polymerase inhibition | Recombinant Pf-apPOL, molecular beacon fluorescence, 1.5 h | inhibition, % at 10 µM | actives 0.25% (n = 210,000) | AID 1794808
mHTT CaM bind: inhibitors of human mutant huntingtin-calmodulin interaction; P42858; AlphaScreen His-mHTT/GST-CaM binding, luminescence; inhibition, % at 15 µM; actives 3.6% (n = 190,000); AID 1671202;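 note: 0% = both proteins with DMSO and 100% = one protein alone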
* hit, by the source's call. Rows were chosen to be rich in hits. Some 3.5% of all compounds tested hit in one or more screens of this group. Cut-off read from the data, not from the text of the source: active = inhibition above about 50%; inactive = the rest.

Screening Cc1cccc(NC(c2ccncc2)c2ccc3cccnc3c2O)n1 (stereo not drawn) returned Pf apPOL inh 1.8 and mHTT CaM bind 100.0*.
Screening COc1cc(C)c(S(=O)(=O)n2nnc3ccccc32)cc1C returned Pf apPOL inh 3.3 and mHTT CaM bind -14.2.
For CCSc1sc(CC)cc1C1C(C(=O)Nc2cc(C)ccn2)=C(C)NC2=C1C(=O)CCC2 (stereo not drawn) the results were Pf apPOL inh 1.0 and mHTT CaM bind 47.0.
`Cc1ccc(CNC(=O)C2(C)CCCN(C(=O)Nc3cccc(C)c3C)C2)cc1` (stereo not drawn) gave Pf apPOL inh -0.2 and mHTT CaM bind -8.8.
For CN(Cc1ccccc1)C(=O)C1CCCN(c2cnn(C)c(=O)c2)C1 (stereo not drawn) the results were Pf apPOL inh 0.0 and mHTT CaM bind -0.4.
For Cn1ccc2c(-c3cncc4ccccc34)cc3c(c21)C1CCC3C1 (stereo not drawn) the results were Pf apPOL inh -0.4 and mHTT CaM bind 99.9*.
COc1ccc(/C=C2\SC(=N)NC2=O)cc1OCc1ccc(Cl)cc1 was read as Pf apPOL inh 7.1 and mHTT CaM bind 20.0.
`O=C1C=CC(=NOC(=O)c2ccc([N+](=O)[O-])cc2)C=C1` gave Pf apPOL inh -9.9 and mHTT CaM bind 7.0.
For O=C(Nc1c2c(nn1-c1ccc(Cl)cc1)CSC2)C1CCCC1 the results were Pf apPOL inh 3.2 and mHTT CaM bind 2.0.
`COc1ccc(N2CC(CNS(=O)(=O)c3ccc4c(c3)CCCC4)CC2=O)cc1` (stereo not drawn) gave Pf apPOL inh -5.8 and mHTT CaM bind 14.3.
For Cc1ccc(Cl)cc1NC(=O)CN(C)S(=O)(=O)c1ccc2[nH]c3c(c2c1)CCCC3 the results were Pf apPOL inh -1.9 and mHTT CaM bind 42.3.
COCC(=O)Nc1cc(OC)c(NC(=O)c2ccccc2)cc1OC was read as Pf apPOL inh -0.7 and mHTT CaM bind 6.3.
For O=C(COc1cccc(Cl)c1)N1CCc2nc3cc[nH]n3c(=O)c2C1 the results were Pf apPOL inh -0.2 and mHTT CaM bind 3.2.
For Nc1ncnc(Sc2nc3ccccc3[nH]2)c1[N+](=O)[O-] the results were Pf apPOL inh 2.6 and mHTT CaM bind 78.6*.
Screening COc1ccc(Br)cc1/C=C1/SC(=Nc2ccccc2)NC1=O returned Pf apPOL inh -2.9 and mHTT CaM bind 19.0.
Screening O=S(=O)(NCCOc1ccc(-c2cccs2)nn1)c1ccc2c(c1)OCCO2 returned Pf apPOL inh -4.4 and mHTT CaM bind -12.8.
For CC(C)c1ccc(N2CCN(C(=O)Cc3ccccc3)C(C)C2=O)cc1 (stereo not drawn) the results were Pf apPOL inh -5.2 and mHTT CaM bind 12.0.
`O=C(CC1c2ccccc2C=C(c2ccsc2)N1c1ccc(-c2cccnc2)cc1)C1CC1` (stereo not drawn) gave Pf apPOL inh -5.5 and mHTT CaM bind 84.1*.
`CC(=O)c1cccc(NC(=O)c2cc3c(n2C)CCN(Cc2cccc(F)c2)C3)c1` gave Pf apPOL inh -1.5 and mHTT CaM bind 59.6*.
COc1ccccc1CNC(=O)CSc1nc2nc(C)c(Cc3ccccc3)c(C)n2n1 was read as Pf apPOL inh -2.5 and mHTT CaM bind 10.0.
`O=C1/C(=C/c2ccc([N+](=O)[O-])cc2)Sc2ccccc21` gave Pf apPOL inh 88.6* and mHTT CaM bind 11.0.
Screening CCN1C(=O)Cc2cc(C(=O)NC3CCCCC3)ccc21 returned Pf apPOL inh 0.6 and mHTT CaM bind 2.6.
For CCC(=O)N1CCc2c(C(=O)N3CCC(C)CC3)cccc21 the results were Pf apPOL inh 0.0 and mHTT CaM bind -6.5.
For O[C@H]1CN(CC2CCCCC2)[C@@H](c2ccccc2)C[C@@H]1n1cc(C2CC2)nn1 the results were Pf apPOL inh -0.9 and mHTT CaM bind 69.8*.
For COc1ccc(C=C2Oc3cc(C)cc(O)c3C2=O)cc1 the results were Pf apPOL inh 4.2 and mHTT CaM bind 37.5.
For CCCN1C(=O)c2cccnc2Sc2cc(C(=O)N3CCCC3)ccc21 the results were Pf apPOL inh 0.8 and mHTT CaM bind 7.9.
CCN(CC)c1ccc(C=Nc2ccccc2)c(O)c1 was read as Pf apPOL inh -6.3 and mHTT CaM bind 8.0.
`O=C(O)CCc1ccc(-c2ccccc2)n1-c1ccc(Br)cc1` gave Pf apPOL inh -4.1 and mHTT CaM bind 35.7.
COc1nccc(N2CCC(CC(=O)NCCN3CCCCCC3)CC2)n1 was read as Pf apPOL inh -8.0 and mHTT CaM bind 11.1.
For COc1cccc(N2COc3cc(C)c(Cl)c(C)c3C2)c1 the results were Pf apPOL inh -3.6 and mHTT CaM bind 98.0*.
CC(C)(O)C#Cc1ccc(N2C(c3ccsc3)=Cc3ccc(F)cc3C2c2c[nH]c3ccc(C#N)cc23)cc1 (stereo not drawn) was read as Pf apPOL inh -4.3 and mHTT CaM bind -6.7.
Screening CCCN1CCC(=O)N([C@H](COc2ccccc2)CC(C)C)CC1 returned Pf apPOL inh -3.4 and mHTT CaM bind 7.0.
For Cc1cc(C(=O)NCC2(O)CCc3ccccc32)no1 (stereo not drawn) the results were Pf apPOL inh -11.6 and mHTT CaM bind -11.1.
For Cn1nnnc1SCC(=O)NCCn1nc(-c2ccc(F)cc2)ccc1=O the results were Pf apPOL inh -4.1 and mHTT CaM bind -13.4.
`Cc1ccccc1-n1cnc(C(=O)N2CCCCC2C)n1` (stereo not drawn) gave Pf apPOL inh -1.1 and mHTT CaM bind 3.3.
For CC(=O)N1CCc2c(sc(NC(=O)c3sc4ccccc4c3Cl)c2C#N)C1 the results were Pf apPOL inh -22.7 and mHTT CaM bind 61.2*.
Screening Cc1cccc(Nc2nc(-c3c(C)nc4ncccn34)cs2)c1 returned Pf apPOL inh -6.2 and mHTT CaM bind 77.0*.
Screening COCCc1nnc(NC(=O)C(c2ccccc2)c2ccccc2)o1 returned Pf apPOL inh -6.6 and mHTT CaM bind 96.0*.
For CCCn1cc2c3c(cccc31)CN(C(=O)c1ccc(F)cc1)CC2 the results were Pf apPOL inh -0.5 and mHTT CaM bind 94.3*.
Screening Cc1nc(Nc2ccc(F)cc2Cl)c2cc(C)sc2n1 returned Pf apPOL inh -4.4 and mHTT CaM bind 14.0.
`O=C(CN1CCC(c2nnc(-c3ccco3)s2)CC1)c1ccc(Cl)cc1` gave Pf apPOL inh 4.2 and mHTT CaM bind 71.5*.
COc1ccc(C(=O)Nc2ccc(N3CCCC3)cc2)cc1 was read as Pf apPOL inh 1.0 and mHTT CaM bind 99.0*.
Screening Oc1ccccc1C=Nc1ccc(O)c(-c2nc3ccccc3s2)c1 returned Pf apPOL inh 0.7 and mHTT CaM bind 32.0.
COc1ccc(C(=O)N2CCCC2COc2ccc(C(=O)NC3CC3)cc2)cc1F (stereo not drawn) was read as Pf apPOL inh -7.3 and mHTT CaM bind -2.5.
COc1ccc(N2CCN(CCNC(=O)c3nc4ccccc4s3)CC2)cc1 was read as Pf apPOL inh -1.4 and mHTT CaM bind -0.6.
For COc1cccc(CNc2ccc3c(c2)ncn3C2CCCCC2)c1OC the results were Pf apPOL inh 0.0 and mHTT CaM bind 41.0.

Source: PubChem BioAssay (University of Kansas High Throughput Screening Laboratory)
